Assay results taken from PubChem BioAssay AID624305 (National Center for Advancing Translational Sciences (NCATS), 2012).
Inconclusive results are not listed. Where a call stands in place of a potency, no number is given. Active and inactive are the calls of the source. The call rests on the fitted dose curve; in most records, active means well fitted activation curve with a large enough effect; inconclusive means small, poorly fitted or top-dose-only effect; inactive means no such curve, though single readings can be large or run the other way.

Assay: qHTS assay for re-activators of p53 using a Luc reporter: Hit Validation; further: nearly all actives have a fitted effect of over 75% in size
Settings: p53-responsive luciferase reporter cells, luminescence, H1299 line expressing heat-sensitive Ala138Val p53; series mostly up to 46.1 µM
How it was run: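 Hit confirmation with a 1:5 dilution series, at 37 deg C for 24 hrs, in H1299 cells co-expressing temperature-sensitive p53-A138V and p53-responsive luciferase. Nocodazole served as control; luminescence read after 10 min with detection reagent.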
Potency means the concentration at half of the fitted maximal effect.

With Cc1ccc(S(=O)(=O)NCC(=O)N2CCc3ccccc3C2)cc1 as the molecule, how does the Potency read?
Its Potency is “inactive”.

For COc1ccccc1-c1c(C)nn2c(C)c(C(C)=O)cnc12, which Potency is on record?
Its Potency is “inactive”.

Which Potency does the source give for Cc1ccc(NC(=O)c2ccc3nc[nH]c3c2)cc1C here?
Its Potency is 23.1 µM (active).

Which Potency does the source give for C/C(=N\NS(=O)(=O)c1ccc(Cl)cc1)c1ccc(NC(=O)c2ccco2)cc1 here?
Its Potency is “inactive”.

With ON=C1c2cc(OCCN3CCCCC3)ccc2-c2ccc(OCCN3CCCCC3)cc21 as the molecule, how does the Potency read?
The Potency was “inactive”.

Which Potency does the source give for CCOC(=O)N(Cc1ccccc1)C(C(=O)O)C(C(=O)O)N(Cc1ccccc1)C(=O)OCC (stereo not drawn) here?
The Potency was “inactive”.

Which Potency does the source give for CCOc1ccc(NC(=O)C(c2ccccn2)N(C(=O)CCl)c2ccc(OC)cc2)cc1 (stereo not drawn) here?
Its Potency is “inactive”.

For C#CCn1c(=NC(=O)c2cccs2)sc2cccc(OCC)c21, which Potency is on record?
The Potency was “inactive”.

For COc1ccc(C(=O)N/N=C(\C)c2ccccn2)cc1OC, which Potency is on record?
The Potency was 13 µM (active).

With C/C(=N\N=c1/scc(C)n1Cc1ccco1)c1cccc([N+](=O)[O-])c1 as the molecule, how does the Potency read?
Its Potency is “inactive”.

Which Potency does the source give for O=C(NOCc1ccccc1)c1ccccc1 here?
The Potency was 9.2 µM (active).

With COc1ccc(C2SCCN2C(=S)Nc2ccc(Cl)cc2)cc1 (stereo not drawn) as the molecule, how does the Potency read?
The Potency was “inactive”.

For Cc1c(/C(O)=C2/C(=O)C(=O)N(Cc3cccnc3)C2c2cccs2)cnn1-c1ccccc1 (stereo not drawn), which Potency is on record?
Its Potency is 8.2 µM (active).

Which Potency does the source give for O=C(Nc1ccc(COc2ccccc2)cc1)c1cccc([N+](=O)[O-])c1 here?
The Potency was “inactive”.

With CSC1=NCCN1C(=O)c1ccc(Br)o1 as the molecule, how does the Potency read?
Its Potency is “inactive”.

Which Potency does the source give for O=C(/C=C/Nc1ccccc1C(=O)O)c1cccs1 here?
The Potency was “inactive”.

Which Potency does the source give for CCc1nnc(NC(=O)/C=C/c2ccco2)s1 here?
The Potency was 20.6 µM (active).

With Cc1csc(NC(=O)/C=C/c2ccco2)n1 as the molecule, how does the Potency read?
The Potency was 10.3 µM (active).
